Screening results from PubChem BioAssay.
WT yeast gro inh – growth inhibition of WT yeast, mitochondrial fusion screen. 190,000 compounds, 2.1% hits. inhibition, % at 10 µM. mitochondrial fusion phenotypic screen, WT strain; in the data active means inhibition above about 58%; tested in S. cerevisiae
L major viab – inhibitors of Leishmania major promastigote growth; Leishmania major promastigotes, resazurin fluorescence viability; AID 1063; 200,000 compounds, 9% hits; inhibition, % at 10 µM; in the data active means inhibition above about 50%;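 further: promastigotes grown with compound for 44 hours at 28 °C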
Autophagy HCS – autophagy modulation, high-content screen; calls only at 10 µM (by protocol); 190,000 compounds, 0.98% hits; MEF GFP-LC3 puncta imaging; test concentration mostly 10 µM;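 active means percentage of spot-positive cells more than 3 SD above its plate mean, without a fluorescence outlier flag or 80% toxicity; inconclusive means no clear call, values can overlap the other calls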;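 further: spot-positive cell cutoff set from DMSO-treated cells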
INS promoter inh – TRM-6 insulin promoter activity inhibition | 130,000 compounds, 0.9% hits | inhibition, % at 2 µM | TRM-6 cells (human fetal islet line), insulin promoter-eGFP reporter, imaging; reporter expression induced with tamoxifen;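 active means inhibition above the mean plus 3 SD, with well images judged a real hit on visual review, cut at about 60% in these data, passing the limit was not always enough; inconclusive means inhibition over the cutoff but images rejected on review; inactive means inhibition not above the cutoff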
Ins promoter up – MIN6 insulin promoter up-regulation; MIN6 insulin promoter-GFP reporter, high-content imaging; active compounds read high; z-score at 5 µM; 190,000 compounds, 0.3% hits; AID 1625;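 active means z-score above 3 at 5 µM with at least 500 cells counted in the well; inconclusive means wells under 500 cells, flagged as cytotoxic or low count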
An asterisk follows results filed as active; i = inactive; ? = inconclusive; . = no result given; + = active, no number. Hits are enriched below; roughly 11% of the tested compounds scored in any of these assays.

SMILES | WT yeast gro inh | L major viab | Autophagy HCS | INS promoter inh | Ins promoter up
S=C1NCCOCCNC(=S)NCCOCCOCCOCCN1 | -19.3 | 4.6 | i | -6.5 | 0.03
O=C(Nc1cccc(F)c1)c1ccc(Cn2cc([N+](=O)[O-])cn2)o1 | 11.1 | 11.5 | i | 14.3 | -0.66
COc1ccc2c(c1)N(C(=O)CSc1n[nH]c(C)n1)C(C)(C)C=C2C | -2.6 | 2.4 | i | -40.5 | 0.3
CC(C)(C)c1cnnn1-c1ccc(C(=O)CCl)cc1 | -2.1 | 69.2* | i | -10.3 | 0.63
COc1ccc(Cc2nnc(NC(=O)c3cccs3)s2)cc1OC | -1.9 | -5.5 | i | 36.4 | -0.45
COP(=O)(OC)c1nc(-c2ccccc2)oc1N1CCOCC1 | 11.4 | 51.1* | i | -5.6 | -0.1
C/C(=N\NC(=O)COc1ccccc1-c1ccccc1)c1ccccn1 | 71.8* | 100.3* | i | . | -0.85
CCn1cc(CN2N=C(C)CC2c2ccccc2)c(C)n1 (stereo unspecified) | 12.1 | -4.9 | i | 45.5 | -0.04
CCc1nnc(NS(=O)(=O)c2ccc(NC(=S)NC(=O)c3ccc(OC)c(OC)c3)cc2)s1 | 5.7 | -8.9 | i | 50.0 | 1.91
O=C(COC(=O)C1CC2C=CC1C2)Nc1ccccc1F (stereo unspecified) | 8.1 | -1.6 | i | 5.9 | -0.08
COc1ccc(Nc2nc(-c3cccc([N+](=O)[O-])c3)nc3ccccc23)c(OC)c1 | -10.0 | 46.5 | i | . | -1.97
Cc1nc(NC(=O)c2ccc(Cl)cc2)sc1Cc1ccc2c(c1)OCO2 | 0.8 | 73.3* | i | -1.3 | 0.23
COc1cccc(/C=N/Nc2cc(Cl)nc(C)n2)c1O | 12.8 | -1.2 | i | . | -0.36
CC(=O)C1CCC2C3CCC4=CC(=O)CC[C@]4(C)[C@@]3(F)C(O)C[C@]12C (stereo partly specified) | . | . | . | . | -1.37
COc1ccc(CN2CCN(Cc3cccc(OC)c3)C(CCO)C2)cc1 (stereo unspecified) | -3.8 | 71.4* | i | . | -0.7
CCOC(=O)c1c(NC(=O)c2cc(C3CC3)on2)sc2c1CCCC2 | 23.2 | . | . | . | .
O=C(Nc1ccc(N2CCCC2)c(Cl)c1)c1cccnc1 | 13.9 | 67.5* | i | 25.0 | -0.36
COCCn1c(C)cc(C(=O)COC(=O)c2ccc([N+](=O)[O-])o2)c1C | 34.4 | 74.7* | i | . | -0.08
Cc1cc(C(=O)OCC(=O)N2c3ccccc3CC2C)c(C)o1 (stereo unspecified) | -12.9 | 2.6 | i | 0.0 | -0.72
Cn1c(CN2CCCCC2)nc2cc(NC(=O)c3ccc(Cl)cc3)ccc21 | 70.5* | -2.0 | i | 25.0 | .
CCC(c1nnnn1CCc1ccccc1)N1CCN(c2ccc(OC)cc2)CC1 (stereo unspecified) | 18.5 | 95.7* | i | 3.2 | -0.28
CCOC(=O)c1sc(=S)n(-c2ccccc2Cl)c1C | . | . | . | . | -0.43
C/C=C/CSc1nc2c(c(=O)[nH]c(=O)n2C)n1CCC | 5.9 | 1.5 | i | 81.8* | 0.27
CCOc1ccc(N(CC(=O)N/N=C/c2cccnc2)S(C)(=O)=O)cc1 | 2.6 | 6.4 | i | 35.3 | 1.09
COc1ccc(C(=O)CCN2CCc3cc(OC)c(OC)cc3C2)cc1 | -13.5 | 67.4* | i | 63.0 | -0.2
SMILES | WT yeast gro inh | L major viab | Autophagy HCS | INS promoter inh | Ins promoter up
CCOc1ccc(S(=O)(=O)NCc2ccc(C)cc2)c2cccnc12 | -11.2 | 97.7* | i | 21.4 | 0.17
CCc1cccc(CC)c1NC(=O)/C(C#N)=C/c1ccccc1C(F)(F)F | 68.4* | 97.4* | i | . | -0.55
CCN1CCN(C(=S)c2ccc(Br)cc2)CC1 | -21.1 | 84.5* | i | -2.9 | 0.1
Cn1c(CN2CCCC2)nc2cc(NC(=O)c3ccc(Cl)cc3)ccc21 | 2.3 | 2.5 | i | . | 0.72
CC(C)C(=O)N1CCN(c2ccc(NC(=O)c3ccc([N+](=O)[O-])o3)cc2Cl)CC1 | 93.6* | 100.7* | i | i | 0.26
CCCCCCOC(=O)/C=C/c1c(C)[nH]c(=O)[nH]c1=O | 0.9 | 94.1* | i | -30.4 | -0.73
NC(=O)c1ncc(C(F)(F)F)cc1Oc1cccnc1 | -6.0 | -5.0 | i | 54.5 | -0.15
CC1CC(OCC(O)C[N+]2(C)CCOCC2)CC(C)(C)C1 (stereo unspecified) | -2.2 | -7.1 | i | -81.8 | -0.15
O=C(Cn1c(=O)oc2ccccc21)N1CCN(c2ccccc2)CC1 | 3.1 | -0.6 | i | 32.5 | 1.26
c1ccc(-c2n[nH]c3c2CCC3)cc1 | 6.7 | 0.5 | i | -6.9 | -0.63
CN1CCN(Cc2cc(=O)oc3cc4c(cc23)CCC4)CC1 | -11.7 | 65.4* | i | 0.0 | 0.55
S=C(NCc1ccccc1)NC1CCCCC1 | 24.6 | -0.1 | i | . | -0.86
CC1CC(C)CN(S(=O)(=O)c2ccc(C(C)(C)C)cc2)C1 (stereo unspecified) | 14.4 | 13.4 | i | . | -0.42
S=C(NC1CCCC1)N1CCN(C/C=C/c2ccccc2)CC1 | 16.0 | 80.8* | i | . | -0.07
CCCCN(CC)CCCNC(=O)c1cn(CC)c2ccc(S(=O)(=O)N3CCc4ccccc4C3)cc2c1=O | 4.1 | 98.3* | i | . | .
Cc1ccc(C(=O)N/N=C/c2ccc([N+](=O)[O-])s2)cc1 | 22.4 | 99.5* | i | -7.7 | -1.17
Cc1cc(C(=O)c2ccc(C(C)(C)C)cc2)c(NC(=O)CCl)s1 | 54.6 | 96.3* | i | 32.1 | -1.28
CCOC(=O)c1sc(NC(=O)C(CC)Sc2nc3ccccc3[nH]2)nc1C (stereo unspecified) | . | 53.8* | i | 30.0 | .
COc1cccc2cc(C(=O)C3=C(O)C(=O)N(CCN(C)C)C3c3ccc(Cl)cc3)oc12 (stereo unspecified) | . | . | . | . | -0.28
FC(F)(F)c1cc(-c2ccco2)nc(NCc2ccccc2)n1 | 41.3 | 2.0 | i | . | -0.69
Cc1snc(S(=O)(=O)/C(C#N)=N/Nc2ccc(C(F)(F)F)cc2)c1C#N | -2.5 | -4.7 | i | 71.4* | -0.12
O=C(CCC1CCCN(C(=O)C2(c3ccccc3)CC2)C1)N1CCN(c2ccccn2)CC1 (stereo unspecified) | -4.9 | 6.6 | i | -33.3 | 0.14
CN(C)c1ccc(C(=S)N2CCN(Cc3ccccc3)CC2)cc1 | 31.9 | 19.7 | i | . | -0.45
CCN(CC)CCN(CC)Cc1ccccc1Br | 2.0 | 95.7* | i | . | -1.82
O=c1cc(-c2ccccc2Cl)oc2ccc([N+](=O)[O-])c(O)c12 | 63.6* | -2.3 | i | 35.0 | 0.06
SMILES | WT yeast gro inh | L major viab | Autophagy HCS | INS promoter inh | Ins promoter up
COCCNC(=O)/C(C#N)=C/c1cc(C(C)C)c(OC)cc1C | 15.7 | 17.4 | i | 27.8 | 0.15
Fc1cnc(Cl)nc1N1CCN(c2ccccc2)CC1 | . | . | . | . | 0.06
N#CCCn1nc(-c2ccccc2)cc1Nc1ccccc1NC(=O)c1cccs1 | 5.0 | 58.6* | i | 10.7 | -0.94
Cc1cc(CNC(=O)c2cccnc2Cl)c2ccccc2n1 | -0.2 | 0.4 | i | 53.3 | 1.42
Cc1cccc(NS(=O)(=O)c2ccc3c(c2)Cc2cc(S(=O)(=O)Nc4cccc(C)c4C)ccc2-3)c1C | -0.7 | 33.3 | i | 10.0 | 0.75
Cc1cc(C(F)(F)F)nc(SCc2ccc(C(=O)O)o2)n1 | 1.6 | 16.9 | i | 72.7* | 0.06
CC(C)(C)NNC(=S)Nc1ccc(S(=O)(=O)N2CCOCC2)cc1 | 22.4 | -0.5 | i | . | .
